An excerpt weighted towards active compounds, which were near 19% of everything screened.
TDP1 cell noCPT: qHTS for Inhibitors of human tyrosyl-DNA phosphodiesterase 1 (TDP1): qHTS in cells in absence of CPT. DT40 Tdp1-/- hTDP1 cells, no CPT, ATP luminescence, 48 h. Potency, µM (top dose mostly 46.2 µM), inactives show top-dose activity change, negative = growth inhibition, most hits filed as inhibitors. 420,000 tested, 15% active. AID 686978, 2013; also: potency is read from the fitted curve at half-maximal effect; nearly all actives have a fitted effect of over 55% in size
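Chicken DT40 Tdp1-/- cells complemented with human TDP1, screened without camptothecin (DMSO vehicle only), 400 cells/well. Compounds pin-transferred, cells incubated at 37 °C for at least 48 hr. Growth read as ATP-dependent luminescence (CellTiter-Glo, 30 min at RT).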
HT1080NT lethal: kills 2HG-producing HT-1080-NT fibrosarcoma cells. 360,000 tested, 1.6% active. Potency, µM (top dose mostly 46.1 µM), without a hit: at the highest dose activity, negative = less viability, actives largely listed as cytotoxic. HT-1080-NT fibrosarcoma viability, CellTiter-Glo ATP luminescence, 48 h;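 also: NT is the 2HG producing partner of a matched IDH1 knockdown line; potency is read from the fitted curve at half-maximal effect; 0% = DMSO-treated cells and -100% = media-only wells without cells; nearly all actives have a fitted effect of over 55% in size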
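Read-out is CellTiter-Glo luminescence after 10 minutes at room temperature, following 48 hours' compound treatment of HT-1080-NT cells (750 cells/well, RPMI, 5% FBS, 37 degrees C).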
IL1B secr inh: inflammasome signaling inhibition, IL-1 beta readout | activity change, % at 57.5 µM | 360,000 tested, 4.7% active | AID 743279 | THP-1 LPS/ATP IL-1B secretion, AlphaLISA, 16 h; stronger effect = lower value; in the data active = activity change below about -50%; inconclusive = mostly about -30% to -49%
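Secreted IL-1B measured by AlphaLISA bead assay after 16 h compound exposure of THP-1 cells; compounds (final up to 57.5 uM) added 1 h before LPS (250 ng/mL) and ATP (1.25 mM) stimulation; lower signal means less secretion.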
HT1080 IDH1KD tx: toxicity to HT-1080 IDH1 knockdown cells (counter line) | Potency, µM (top dose mostly 46.1 µM), for the others: at the highest dose activity, negative = toxicity, most hits filed as cytotoxic | HT-1080 IDH1 knockdown viability, ATP luminescence, 48 h | 360,000 tested, 2% active;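 also: potency is read from the fitted curve at half-maximal effect; 0% = DMSO wells and -100% = cell-free medium wells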
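HT-1080-IDH1KD cells (IDH1 knocked down), 750/well in RPMI with 5% FBS, treated with compound 48 h at 37 degrees C. Viability by CellTiter-Glo luminescence, normalised to DMSO and no-cell wells; concentration-response curves classed.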
DT40 TDP1 CPT: growth inhibition of DT40 Tdp1-/-;hTDP1 cells with camptothecin (screen for TDP1 inhibitors) | Potency, µM (series often up to 46.2 µM), without a hit: at the highest dose activity change, negative = growth inhibition, actives largely listed as inhibitors | 420,000 tested, 12% active | AID 686979 | chicken DT40 Tdp1-/-;hTDP1 cells + 20 nM CPT, ATP luminescence, 48 h; also: potency is read from the fitted curve at half-maximal effect; nearly all actives have a fitted effect of over 55% in size
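Cell growth measured by CellTiter-Glo luminescence after a minimum 48 h, 37 C compound exposure with 20 nM CPT in Tdp1-knockout DT40 cells stably expressing hTDP1, seeded 400/well; qHTS titration format.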
* hit, by the source's call; ? = inconclusive; nt = no result given; [ ] = dose if it differs, or a comment. Unless noted, calls follow the shape of the dose curve; as a rule, active = well fitted curve in the direction sought with a large enough effect; inconclusive = small, poorly fitted or top-dose-only effect, or another doubt; inactive = no such curve, though single readings can be large; an effect the other way counts as inactive or inconclusive. Unless noted, % is scaled to controls: 0 for no effect and ±100 for the full control effect.

SMILES | TDP1 cell noCPT | HT1080NT lethal | IL1B secr inh | HT1080 IDH1KD tx | DT40 TDP1 CPT
CN(C)S(=O)(=O)c1ccc(C(=O)Nc2nc(-c3cc4ccccc4o3)cs2)cc1 | 2.9µM* | ? | -1 | ? | 10µM*
Cc1nn(-c2ccccc2)c(C)c1/C=N/NC(=O)c1ccc(F)cc1 | -20% | 4% | -24 | -1% | -11%
Cc1nn2c(nc(N3CCOCC3)c3ccccc32)c1C=C(C#N)C#N | -29% | 1% | 0 | 0% | -6%
O=C(NCc1ccccn1)c1ccc(-c2ccccc2)cc1 | -1% | 8% | ? | -10% | 13%
Cc1ccc(O)c(C(CC(=O)NC(C)C)c2ccccc2)c1 (centres undefined) | -3% | -1% | 0 | -1% | -2%
COc1cc(/C=C2\CCc3c2nc2ccccc2c3C(=O)O)cc(OC)c1OC | -17% | ? | 20 | ? | -4%
Clc1ccc(-c2csc(N/N=C/c3cccnc3)n2)c(Cl)c1 | ? | ? | 95 | -12% | ?
O=C(Cc1cn2ccsc2n1)Nc1nc2c(s1)CCCC2 | -19% | 1% | -3 | -12% | 0%
COc1ccc(N(CC(=O)N2CC=C(c3ccccc3)CC2)S(=O)(=O)c2c(C)noc2C)cc1 | 23µM* | 7% | 9 | -4% | ?
Cc1cc(C)nc(N2CCN(c3ncnc4c3cnn4Cc3ccc(Cl)cc3Cl)CC2)n1 | 3.7µM* | 0% | 3 | 1% | ?
Cc1ccc(Cc2cnc(N3C(=N)SC(C)C3=O)s2)cc1 (centres undefined) | ? | -20% | 5 | -18% | ?
COc1ccc(NC(=O)c2cc3cccc(OC)c3oc2=Nc2ccc(C(=O)O)cc2)cc1OC | 13µM* | 0% | -1 | -9% | 9.2µM*
Cc1cccc(-c2noc(CSc3nc(-c4ccc(F)cc4)cc(=O)[nH]3)n2)c1 | -18% | nt | nt | nt | -8%
COc1ccc(NC(=O)Cn2nc(-c3ccncc3)ccc2=O)cc1Cl | -13% | nt | nt | nt | ?
OC(COC(c1ccc(F)cc1)c1ccc(F)cc1)CN1CCc2ccccc2C1 (centres undefined) | ? | -2% | -72* | -13% | ?
COc1ccc(C(=O)N(Cc2ccc(N(C)C)cc2)Cc2ccco2)cc1Cl | 15µM* | nt | nt | nt | 16µM*
CCc1cnc(Nc2nc(C(N)c3ccccc3Cl)cs2)nc1 (centres undefined) | ? | -22% | -13 | -1% | ?
Cc1ccc(NC(=O)c2cc(S(=O)(=O)N3CCCCC3)ccc2N2CCOCC2)c(C)c1 | ? | -2% | -19 | 6% | ?
COc1ccc(Nc2c3c(nc4ccc(C)cc24)CCC3)cc1 | ? | -25% | -13 | -29% | ?
NC(=O)C(CCCCN1CCCCC1)(c1ccccc1)c1ccccc1 | 3% | -1% | 0 | 5% | ?
COc1ccc(N2N=NN(C(C)C)C2=C(Cl)c2nnnn2-c2ccc(OC)cc2)cc1 | 8.2µM* | -7% | nt | ? | 5.8µM*
O=C1COc2ccc(OCc3ccc(F)cc3)cc21 | -4% | -1% | 0 | 8% | 0%
C=CCN(CC=C)C(=O)CN1C(=O)NC(c2ccccc2)(c2ccccc2)C1=O | ? | -1% | -24 | -8% | ?
CCN1C(=O)[C@H]2[C@@H](c3ccc(-c4ccc(F)cc4)c(OC)c3)N3CCC[C@@]3(C(=O)OC)[C@H]2C1=O | 8.2µM* | 1% | 31 | -2% | 8.2µM*
CCC(=O)NC(c1ccc([N+](=O)[O-])cc1)c1c(O)ccc2ccccc12 (centres undefined) | ? | ? | ? | ? | 20µM*
SMILES | TDP1 cell noCPT | HT1080NT lethal | IL1B secr inh | HT1080 IDH1KD tx | DT40 TDP1 CPT
Cn1cc(Br)c(C(=O)Nc2sc3c(c2C(N)=O)CCCC3)n1 | 16µM* | -9% | -82* | -4% | ?
COc1ccccc1OCC(=O)Nc1cccc(-c2nnc(-c3ccco3)o2)c1 | 21µM* | -5% | -2 | ? | ?
FC(F)(F)c1cccc(OCCN2CCN(Cc3ccccc3)CC2)c1 | ? | -5% | 13 | 0% | 21µM*
C(=Nc1cnc2ccccc2c1)c1ccnc2ccccc12 | 2.8µM* | nt | nt | nt | 2.8µM*
O=C(CN(Cc1ccccc1)C(=O)c1cccc([N+](=O)[O-])c1)Nc1c(Cl)cc(Cl)cc1Cl | 12µM* | -16% | -1 | -15% | 8.2µM*
COc1ccc(CN(C)C(=O)COC(=O)c2ccc(-c3ccccc3)cc2)c(OC)c1OC | -8% | 2% | -3 | -6% | -29%
Cc1cccc2nc(-c3cccc(NS(=O)(=O)c4ccccc4)c3)cn12 | 23µM* | nt | nt | nt | ?
Cc1ccc(SCc2cc(=O)[nH]c(/N=C(\N)Nc3ccc(C)c(C)c3)n2)cc1 | ? | 15% | 9 | -11% | ?
CCOC(=O)c1[nH]c2c(c1C)C(=O)CC(c1ccc(OCC)c(OC)c1)C2 (centres undefined) | ? | ? | -27 | ? | -25%
C[C@@H]1CC=C[C@H]2[C@H]1C(=O)N(Cc1ccccc1)[C@H]2c1ccc(-c2cc3ccccc3s2)cc1F | 15µM* | 4% | 29 | 7% | 16µM*
Cc1ccc(C(=O)N/N=C/c2cn(Cc3ccccc3)c3ccccc23)cn1 | 21µM* | -18% | 11 | -24% | ?
O=C1N[C@@H](Cc2c[nH]c3ccccc23)COC(=O)[C@H](Cc2ccc(F)cc2)C/C=C\C[C@H]1CC(=O)N(CCO)Cc1ccccc1 | 16µM* | ? | -21 | ? | 13µM*
CCOC(=O)CSc1nc2ccccc2c(=O)n1CC1CCCC1 | 15µM* | -3% | -6 | -5% | 10µM*
O=C(O)c1ccc(/C=C2\SC(=S)N(NC(=O)c3ccccc3[N+](=O)[O-])C2=O)cc1 | -6% | 1% | -10 | 0% | -3%
CCCc1nc2ccc(C(=O)OC)cn2c1Cc1cccc(F)c1 | ? | -14% | 17 | ? | ?
Cc1ccc(C(=O)N2C(=S)C(c3ccc(F)cc3)=NC23CCN(C)CC3)cc1 | 4.6µM* | ? | -9 | 18µM* | 5.2µM*
Cc1ccc(C)c(NC(=O)CSc2nnc(-c3cc(C)[nH]n3)n2N)c1 | 21% | 10% | -6 | 16% | 0%
C[C@H](CO)N1C[C@H](C)[C@H](CN(C)C(=O)Nc2ccc(C(F)(F)F)cc2)Oc2ncc(Br)cc2C1=O | ? | -10% | -7 | -4% | ?
COCCNC(=O)c1cccc(Nc2nc3ccccc3n3nnnc23)c1 | ? | nt | nt | nt | -7%
CCc1ccc(NC(=O)Cn2cnc3sc(C)c(S(=O)(=O)N4CCC(C)CC4)c3c2=O)cc1 | -27% | nt | nt | nt | -6%

High-throughput results from PubChem.
